This is an account of results in PubChem BioAssay.

The subject of assay [1] is Wnt5a (protein binding on small-molecule microarray). The assay is described as follows: small molecules binding Wnt5a protein – biophysical, small-molecule microarray, 635/667 nm fluorescence, primary screen (AID 1142).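 Also: fluorescence read at 667 nm with signal to noise per printed feature.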 Particulars: 635 nm fluorescence, higher = more signal.
A short description of assay [2]: ATP-based viability of Huh7 replicon cells – cell-based, CellTiter-Glo luminescence, basal, 48 h, cytotoxicity control for HCV replication inhibitor project, primary screen (AID 1143).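 Also: Huh7 hepatoma cells carrying a hepatitis C replication reporter with no stimulus; test concentration not given here.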 To be noted: higher = more signal, called active from +8 up or from −8 down. In general terms: Replicon systems follow genome replication, usually without infectious particles.
Assay [3] is described as follows: Pseudomonas biofilm growth suppression – PAO1 strain, BacTiter-Glo luminescence, LB-PBS, primary screen (AID 1144). To be noted: P. aeruginosa PAO1 biofilm, 12 h, higher = more signal.
Assay [4] can be described thus: basal CRE-LacZ reporter activity in PC12 – cell-based, unstimulated, primary screen (AID 1145). Particulars: no forskolin, luminescence, 4.5 h, higher = more signal, called active from +8 up or from −8 down.
Assay [5] is described as follows: forskolin-driven CRE-LacZ activity in PC12 – cell-based, CRE-LacZ reporter, forskolin-stimulated, primary screen (AID 1146).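 Also: PC12 cells with 6xCRE LacZ reporter stimulated by forskolin 10 µM; beta-galactosidase reporter signal reflecting CREB driven transcription.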 Particulars: luminescence, 4.5 h, higher = more signal, called active from +8 up or from −8 down.
Assay [6] deals with Streptavidin (Streptomyces avidinii) (UniProt P22629). Kind of assay: compounds binding control protein streptavidin – biophysical, small-molecule microarray, 635/667 nm fluorescence, artefact control for SMM compound annotation, primary screen (AID 1147).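 Also: signal reflects streptavidin binding to arrayed compounds as a control protein.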 Particulars: higher = more signal.
Streptavidin (Streptomyces avidinii), sequence (P22629 whole entry, looked up): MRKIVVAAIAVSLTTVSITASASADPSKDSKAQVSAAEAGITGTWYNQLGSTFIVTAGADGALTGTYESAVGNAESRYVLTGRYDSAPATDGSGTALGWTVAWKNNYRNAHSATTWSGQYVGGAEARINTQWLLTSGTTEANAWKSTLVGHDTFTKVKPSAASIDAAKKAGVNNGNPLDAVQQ
Assay [7] is described as follows: probe aInhba binding on compound microarray – biochemical, small-molecule microarray, 635/667 nm fluorescence, primary screen (AID 1148).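 Also: score merges 667nm spot fluorescence with signal-to-noise for antibody binding to printed compounds.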 Particulars: higher = more signal.
The target in assay [8] is Torsin-1A (Homo sapiens) (UniProt O14656). The assay is described as follows: TOR1A wild-type binding on microarray – cell lysate, small-molecule microarray, lysate, 635/667 nm, primary screen (AID 1149). To be noted: COS7 hTOR1A-WT lysate, 635 nm fluorescence, higher = more signal.
Torsin-1A (Homo sapiens), sequence (O14656 whole entry, looked up): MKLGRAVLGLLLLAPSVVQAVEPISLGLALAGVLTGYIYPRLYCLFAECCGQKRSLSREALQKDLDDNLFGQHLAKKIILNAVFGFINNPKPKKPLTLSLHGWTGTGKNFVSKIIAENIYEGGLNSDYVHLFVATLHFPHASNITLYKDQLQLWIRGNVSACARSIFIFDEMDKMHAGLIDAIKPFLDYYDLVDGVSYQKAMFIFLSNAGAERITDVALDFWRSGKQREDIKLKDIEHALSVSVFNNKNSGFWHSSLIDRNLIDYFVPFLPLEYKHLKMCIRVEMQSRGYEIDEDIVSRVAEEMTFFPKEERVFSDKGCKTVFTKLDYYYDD
Assay [9] has the same target. Kind of assay: torsin A mutant lysate binding on microarrays – cell lysate, small-molecule microarray, COS7 lysate, 635/667 nm fluorescence, primary screen (AID 1150).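 Also: score pools 667 nm emission and signal to noise measuring lysate protein binding.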 Particulars: COS7 hTOR1A mutant lysate, 635 nm fluorescence, higher = more signal.
For assay [10], the system named is Sonic hedgehog protein (Shh). Kind of assay: Sonic hedgehog microarray binding compounds – biochemical, small-molecule microarray, 635/667 nm fluorescence, primary screen (AID 1151).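 Also: Shh protein binding to compounds spotted on small-molecule microarray slides; score combines spot fluorescence intensity with signal-to-noise across triplicate slides.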 To be noted: 635 nm fluorescence, higher = more signal.
Assay [11] in a line: optical density shifts of acrAB sulA E. coli – strain DRC41, OD650, 48 h, E. coli filamentation inducer project, primary screen (AID 1152).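 Also: E. coli MC1000 strain DRC41 lacking acrAB efflux pump and sulA.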 To be noted: higher = more signal, called active from +8 up or from −8 down.
Assay [12] can be described thus: probe aLefty1 binding on compound microarray – biochemical, small-molecule microarray, 635/667 nm fluorescence, primary screen (AID 1153).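 Also: score merges spot fluorescence with signal-to-noise ratio from the scanned slide images.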 Particulars: higher = more signal.
Assay [13] in a line: plasmodial surface anion channel blockers, osmotic lysis – cell-based, P. falciparum Indochina, OD700, 1 h, primary screen (AID 1154). To be noted: P. falciparum Indochina infected RBC osmotic lysis, higher = more signal, called active from +8 up or from −8 down.
The nature of assay [14]: plasmodial surface anion channel blockers, osmotic lysis – cell-based, P. falciparum Indochina, OD700, 2 h, primary screen (AID 1155).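 Also: lysis reports solute entry through the parasite surface anion channel PSAC.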 To be noted: P. falciparum Indochina infected erythrocytes, higher = more signal, called active from +8 up or from −8 down.
Assay [15] in a line: changes in parasitized red cell lysis, either direction – P. falciparum Indochina, OD700, 3 h, PSAC antagonist project, primary screen (AID 1156). To be noted: P. falciparum-infected erythrocytes, osmotic lysis, higher = more signal, called active from +8 up or from −8 down.
The nature of assay [16]: plasmodial surface anion channel blockers, osmotic lysis – cell-based, P. falciparum Indochina, OD700, 18 h, primary screen (AID 1157). Particulars: P. falciparum Indochina infected erythrocytes, osmotic lysis OD700, 18 h; higher = more signal, called active from +8 up or from −8 down.
Assay [17] is described as follows: S6 kinase pathway phospho-S6 level changes – cell-based, A549, cytoblot, luminescence, serum-stimulated, primary screen (AID 1158).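 Also: serum-stimulated A549 lung adenocarcinoma cells; signal is phosphorylated S6 detected by cytoblot immunostaining with HRP secondary.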 Particulars: 5 h, higher = more signal.
For assay [18], the target named is NADPH oxidase 2 (Homo sapiens) (UniProt P04839). Kind of assay: compounds shifting NOX2 Amplex Red fluorescence – cell-based, HEK293-NOX2, PMA-stimulated, NOX inhibitor project, primary screen (AID 1159). Also: test concentration not given here. To be noted: 45 min, higher = more signal, called active from +8 up or from −8 down.
NADPH oxidase 2 (Homo sapiens), sequence (P04839 whole entry, looked up): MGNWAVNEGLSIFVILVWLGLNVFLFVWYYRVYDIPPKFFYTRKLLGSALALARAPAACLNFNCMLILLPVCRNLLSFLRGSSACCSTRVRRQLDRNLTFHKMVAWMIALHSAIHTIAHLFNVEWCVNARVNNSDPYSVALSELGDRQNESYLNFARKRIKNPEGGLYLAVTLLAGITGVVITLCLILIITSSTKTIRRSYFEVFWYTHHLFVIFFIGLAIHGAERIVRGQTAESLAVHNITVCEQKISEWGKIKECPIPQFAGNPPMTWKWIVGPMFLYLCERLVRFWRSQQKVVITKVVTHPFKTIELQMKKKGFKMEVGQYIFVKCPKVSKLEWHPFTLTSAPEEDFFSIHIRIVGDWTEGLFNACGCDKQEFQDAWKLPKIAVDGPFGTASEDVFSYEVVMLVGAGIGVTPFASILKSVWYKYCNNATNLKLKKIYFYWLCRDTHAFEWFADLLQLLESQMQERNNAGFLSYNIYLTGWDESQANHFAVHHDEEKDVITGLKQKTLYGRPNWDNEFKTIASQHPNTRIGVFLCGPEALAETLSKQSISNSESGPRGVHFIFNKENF
The target of assay [19] is NADPH oxidase 4 (Homo sapiens) (UniProt Q9NPH5). Kind of assay: compounds shifting NOX4 Amplex Red fluorescence – cell-based, HEK293-NOX4, tetracycline-induced, NOX inhibitor project, primary screen (AID 1160). To be noted: HEK293-NOX4, Amplex Red H2O2 fluorescence, 45 min; higher = more signal, called active from +8 up or from −8 down.
NADPH oxidase 4 (Homo sapiens), sequence (Q9NPH5 whole entry, looked up): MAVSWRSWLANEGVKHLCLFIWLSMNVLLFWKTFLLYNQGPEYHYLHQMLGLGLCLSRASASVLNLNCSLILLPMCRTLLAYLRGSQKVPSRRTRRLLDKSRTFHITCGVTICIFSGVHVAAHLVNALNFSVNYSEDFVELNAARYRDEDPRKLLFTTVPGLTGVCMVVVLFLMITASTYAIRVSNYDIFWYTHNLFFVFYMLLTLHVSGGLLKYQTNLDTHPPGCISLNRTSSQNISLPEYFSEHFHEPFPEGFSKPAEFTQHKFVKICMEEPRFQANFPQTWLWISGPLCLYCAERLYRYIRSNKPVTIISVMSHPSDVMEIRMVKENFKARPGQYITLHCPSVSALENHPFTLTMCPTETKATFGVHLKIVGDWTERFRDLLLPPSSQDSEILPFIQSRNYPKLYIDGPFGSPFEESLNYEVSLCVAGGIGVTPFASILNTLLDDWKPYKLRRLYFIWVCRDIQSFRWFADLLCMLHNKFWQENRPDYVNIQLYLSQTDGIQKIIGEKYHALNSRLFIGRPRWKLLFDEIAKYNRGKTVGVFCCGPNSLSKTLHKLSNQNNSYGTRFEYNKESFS
The target in assay [20] is NADPH oxidase 5 (Homo sapiens) (UniProt Q96PH1). The assay is described as follows: compounds shifting NOX5 Amplex Red fluorescence – cell-based, HEK293-NOX5, NOX inhibitor project, primary screen (AID 1161). To be noted: HEK293-NOX5, ionomycin, 45 min, higher = more signal.
NADPH oxidase 5 (Homo sapiens), sequence (Q96PH1 whole entry, looked up): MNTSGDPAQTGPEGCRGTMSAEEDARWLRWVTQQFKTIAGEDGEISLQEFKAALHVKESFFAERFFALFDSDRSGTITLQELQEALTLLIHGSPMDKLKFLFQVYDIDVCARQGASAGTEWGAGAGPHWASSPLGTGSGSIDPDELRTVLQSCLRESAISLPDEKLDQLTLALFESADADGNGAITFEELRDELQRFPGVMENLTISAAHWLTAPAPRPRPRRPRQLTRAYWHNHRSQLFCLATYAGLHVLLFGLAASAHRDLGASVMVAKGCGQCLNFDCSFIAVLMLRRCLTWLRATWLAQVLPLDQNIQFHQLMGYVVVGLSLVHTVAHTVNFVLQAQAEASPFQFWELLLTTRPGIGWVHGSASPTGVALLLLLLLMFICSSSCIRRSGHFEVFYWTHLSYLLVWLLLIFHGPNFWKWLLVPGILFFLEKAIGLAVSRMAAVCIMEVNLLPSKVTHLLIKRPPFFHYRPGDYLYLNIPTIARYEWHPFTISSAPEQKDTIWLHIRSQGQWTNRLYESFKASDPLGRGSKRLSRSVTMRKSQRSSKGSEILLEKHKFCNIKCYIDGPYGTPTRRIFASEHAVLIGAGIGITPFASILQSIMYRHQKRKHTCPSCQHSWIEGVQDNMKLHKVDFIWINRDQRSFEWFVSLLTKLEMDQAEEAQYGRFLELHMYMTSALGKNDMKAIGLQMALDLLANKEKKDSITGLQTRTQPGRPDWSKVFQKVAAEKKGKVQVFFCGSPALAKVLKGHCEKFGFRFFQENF

Calls of active or inactive are those of the source. Unless noted, no rule for the calls is given here.

Regarding `CCCCC(=C=CC[C@@H](O)c1ccc(OCCO)cc1)CCO`, the composite z-score in assay [1] is -0.032; in assay [6] it was -0.217; in assay [7] it was 0.0342; in assay [8] it was 0.112; in assay [9], 0.654; in assay [10], 0.98. Further, the composite z-score in assay [12] is 0.0129. Also, the z-score in assay [2] was -1.75 (inactive); in assay [3], 0.234 (inactive); in [4], 7.73 (inactive); in assay [5] it was -0.882 (inactive); in assay [11] it was 0.565 (inactive); in [13], 6.76 (inactive). Besides, the z-score in [14] is 0.892 (inactive); in assay [15], 0.249 (inactive); in [16] it was 0.503 (inactive); in assay [17] it was -0.481; in assay [18], 1.14 (inactive); in assay [19] it was 0.699 (inactive). The z-score in [20] is -0.192.
Take `COC(=O)C1=CC(CCCO)=CC(c2ccc(CN3CCCC3)cc2)N(C)C=C1C(=O)OC` (stereo not given): the composite z-score is 0.408 in assay [1]; 0.532 in assay [6]; 0.0658 in [7]; -1.01 in assay [8]; -0.418 in [9]; -0.284 in [10]. This compound registered a composite z-score in assay [12] of 0.212. Besides, the z-score in assay [2] was 0.209 (inactive); in assay [3], 0.0505 (inactive); in [4], -0.464 (inactive); in assay [5], -0.0736 (inactive); in assay [11] it was 0.265 (inactive); in assay [13], 1.77 (inactive). Further, the z-score in assay [14] is 0.422 (inactive); in [15], 0.587 (inactive); in assay [16], 0.155 (inactive); in assay [17] it was -0.387; in [18], 0.452 (inactive); in [19], 0.225 (inactive). Further, in [20], the z-score came out at 0.463.
Consider `CCCCC=C[C@@H](NC(=O)C(C)(C)C)c1ccccc1`, for which the composite z-score in assay [1] was 0.5; in assay [6], 0.761; in assay [7], 0.353; in [8] it was 0.226; in [9] it was 0.487; in [10] it was -0.0371. This compound also returned a composite z-score in [12] of 0.181. The z-score was -2.89 (inactive) in assay [2]; 0.124 (inactive) in assay [3]; -0.185 (inactive) in assay [4]; 1.67 (inactive) in assay [5]; -2.16 (inactive) in [11]; 2.28 (inactive) in [13]. Further, the z-score was 1.43 (inactive) in assay [14]; -1.46 (inactive) in [15]; 1.45 (inactive) in assay [16]; -0.553 in [17]; -0.312 (inactive) in [18]; -2.16 (inactive) in assay [19]. In [20], the z-score worked out at 1.63.
Turning to `COC(=O)[C@@]1(Cc2ccccc2)[C@H]2c3cc(C(=O)N(C)C)n(CCF)c3C[C@H]2CN1C(=O)c1ccccc1`, the composite z-score in assay [1] is 0.633; in assay [6], 1.74; in assay [7], 0.333; in [8], -0.0224; in [9], 1.16; in assay [10], -0.187. The composite z-score in assay [12] amounted to 0.873. The z-score in assay [2] is -0.717 (inactive); in assay [3], -0.247 (inactive); in assay [4], 0.387 (inactive); in assay [5], 0.218 (inactive); in assay [11], -0.81 (inactive); in [13], 1.54 (inactive). Further, the z-score is 0.322 (inactive) in assay [14]; 0.484 (inactive) in assay [15]; 0.544 (inactive) in [16]; -0.546 in assay [17]; 0.148 (inactive) in [18]; -1.73 (inactive) in assay [19]. The z-score in [20] is -1.89.
`C[C@]1(C(=O)NCC(F)(F)F)c2ccccc2C(=O)N(Cc2cc(C(F)(F)F)cc(C(F)(F)F)c2)[C@H]1c1ccc(CO)cc1`: the composite z-score in [1] was -0.127; in assay [6], -0.7; in assay [7], -0.0963; in [8], -0.469; in [9], -0.34; in assay [10], -0.21. In [12], this compound showed a composite z-score of 0.0774. Besides, the z-score in assay [2] was -0.286 (inactive); in assay [3] it was 0.878 (inactive); in [4], 0.324 (inactive); in [5], 0.0167 (inactive); in [11], 1.17 (inactive); in assay [13] it was 3.54 (inactive). Besides, the z-score in [14] was -0.0979 (inactive); in [15], -0.29 (inactive); in assay [16], -0.16 (inactive); in [17] it was 0.361; in assay [18], -0.905 (inactive); in assay [19] it was 0.565 (inactive). In addition, the z-score in [20] was found to be 0.648.
`C=C(CC1([C@@H](NP(=O)(c2ccccc2)c2ccccc2)[C@H]2C[C@@H]2CCCC)CC1)c1cccc(OC)c1`: the composite z-score in assay [1] was 0.0445; in [6], 0.566; in assay [7], 0.0227; in assay [8], -0.547; in [9], -0.302; in assay [10], -0.836. For the same compound, the composite z-score in assay [12] turned out to be 0.494. The z-score was -1.65 (inactive) in assay [2]; 0.496 (inactive) in [3]; 0.0109 (inactive) in assay [4]; 0.276 (inactive) in assay [5]; -1.57 (inactive) in [11]; 2.33 (inactive) in [13]. In addition, the z-score in assay [14] was 0.451 (inactive); in assay [15], 1.36 (inactive); in assay [16], 0.935 (inactive); in [17], -0.254; in [18], -0.914 (inactive); in assay [19], -1.36 (inactive). Besides, the z-score in assay [20] is -2.78.
On to `O=C1C2C=CC(C(O)C3CC=CCC3)N(Nc3ccc([N+](=O)[O-])cc3)C2C(=O)N1c1ccccc1` (stereo not given), for which the composite z-score turned out to be 0.632 in assay [1]; 0.941 in assay [6]; 0.74 in assay [7]; 0.26 in assay [8]; 0.483 in assay [9]; 0.606 in assay [10]. The same compound yielded a composite z-score in assay [12] of 0.908. Also, the z-score in assay [2] is -0.574 (inactive); in [3] it was -0.917 (inactive); in assay [4], 1.23 (inactive); in assay [5], 1.13 (inactive); in assay [11] it was -0.852 (inactive); in [13] it was 24.8 (active). Also, the z-score in [14] is 5.02 (inactive); in assay [15], 4 (inactive); in assay [16] it was 1.2 (inactive); in assay [17], -0.837; in assay [18], -1.03 (inactive); in [19], -3.02 (inactive). In addition, in assay [20], the z-score is -3.26.
On to `CN1C(=O)C2C=CC(C(O)c3ccc([N+](=O)[O-])cc3)N(Nc3ccccc3)C2C1=O` (stereo not given), for which the composite z-score in [1] was 0.288; in [6] it was 1.65; in [7] it was 0.179; in assay [8], 0.0754; in [9], 0.317; in assay [10] it was -0.0538. Moreover, the composite z-score in assay [12] came out at 0.658. The z-score was 0.349 (inactive) in [2]; -0.898 (inactive) in [3]; 0.0535 (inactive) in assay [4]; -0.323 (inactive) in assay [5]; -1.93 (inactive) in [11]; 1.98 (inactive) in assay [13]. The z-score in assay [14] was 1.36 (inactive); in assay [15] it was 2.88 (inactive); in assay [16] it was 1.44 (inactive); in assay [17] it was -1.06; in assay [18], -1.45 (inactive); in [19], -5.03 (inactive). Besides, in assay [20], the z-score was -3.26.
